BoNT F protease: inhibitors of Botulinum neurotoxin F light chain protease. Multiplex microsphere protease cleavage assay, flow cytometry. inhibition, % at 10 µM. 360,000 compounds, 0.22% hits. AID 588497; in the data active = inhibition above about 35%, passing the limit was not always enough; inconclusive = no clear call, values can overlap the other calls; note: plate controls were buffer without enzyme for full effect and enzyme alone for no effect
BoNT A protease: BoNT A light chain protease inhibition | multiplex microsphere protease substrate cleavage, flow cytometry | inhibition, % at 10 µM | 360,000 compounds, 0.17% hits; note: plate controls were buffer without enzyme for full effect and enzyme alone for no effect
Bead autofluor: counter-screen for toxin protease inhibitors: compound fluorescence; fluorescence intensity (no concentration beside the values); 360,000 compounds, 3.1% hits; compound autofluorescence counterscreen, microsphere flow cytometry; active compounds read high; in the data active = fluorescence intensity above about 16000; inconclusive = no clear call, values can overlap the other calls
Anthrax LF inh2: blocks Bacillus anthracis lethal factor protease | multiplex microsphere protease cleavage assay, LF | inhibition, % at 10 µM | 360,000 compounds, 0.12% hits | AID 588501; note: plate controls were buffer without enzyme for full effect and enzyme alone for no effect
BH1578 lux ind: quorum light induction in luxS cqsA deficient V. cholerae; V. cholerae BH1578 lux reporter, luminescence, 6 h; activation, % at 18.7 µM; 350,000 compounds, 0.16% hits; AID 588436; in the data active = activation mostly above about 9.7%, no sharp cut-off; inconclusive = no clear call, values can overlap the other calls; inactive = mostly below about 3.7%
BJeLR viability: kills HRASV12-expressing BJeLR cells | 300,000 compounds, 0.17% hits | BJeLR (HRASV12) viability, CellTiter-Glo ATP luminescence, 48 h | AID 1554 | inhibition, % (no concentration beside the values); in the data active = inhibition above about 50%; inconclusive = no clear call, values can overlap the other calls
Numbers without * were called inactive; ! = a repeat was not active. A selection: hits, their analogues and other compounds. The true share with any hit is near 3.7%. Cut-off read from the data, not from the text of the source, unless noted: active = inhibition above about 30%; inconclusive = no clear call, values can overlap the other calls; inactive = below that.

What do the screens show for `CC1CCCC(C(=O)O)N1C(=O)CCSC(=O)c1ccccc1` (configuration not stated)?
BoNT F protease: 3; BoNT A protease: 2; Bead autofluor: 22094*; Anthrax LF inh2: -3; BH1578 lux ind: 0; BJeLR viability: -4

Results for COc1cccc(NC(=O)CN2CCC(NC(=O)c3ccccc3C)CC2)c1 ?
BoNT F protease: -5; BoNT A protease: -1; Bead autofluor: 3839; Anthrax LF inh2: -7; BH1578 lux ind: -2

How did CN(C)CC(CCC(CN(C)C)C(O)(c1ccccc1)c1ccccc1)C(O)(c1ccccc1)c1ccccc1 (configuration not stated) do in these assays?
BJeLR viability: 83*

What do the screens show for `S=C(SSC(=S)N1CCOCC1)N1CCOCC1`?
BoNT F protease: 27; BoNT A protease: 8; Bead autofluor: 5610; Anthrax LF inh2: 5

Results for COc1ccccc1C(=O)NCC(=O)N(C)Cc1nc2ccccc2c(=O)[nH]1 ?
BoNT F protease: -3; BoNT A protease: 0; Bead autofluor: 3936; Anthrax LF inh2: -5; BH1578 lux ind: inactive

Results for Cc1cc(=O)oc2cc(OCC(=O)Nc3nnc(CC(C)C)s3)ccc12 ?
BoNT F protease: 35*; BoNT A protease: 0; Bead autofluor: 4905; Anthrax LF inh2: 4; BH1578 lux ind: inactive; BJeLR viability: 1

Results for CN(c1ccccc1C(=O)O)S(C)(=O)=O ?
BoNT F protease: 4; BoNT A protease: 4; Bead autofluor: 18576*; Anthrax LF inh2: -3; BH1578 lux ind: 2; BJeLR viability: -6

How did COc1ccc(S(=O)(=O)NCc2ccccc2)cc1 do in these assays?
BoNT F protease: -9; BoNT A protease: -5; Bead autofluor: 21265*; Anthrax LF inh2: -2; BH1578 lux ind: 2; BJeLR viability: 9

Results for Cn1c(=O)c2c(nc(Br)n2CC(=O)C23CC4CC(CC(C4)C2)C3)n(C)c1=O ?
BoNT F protease: -1; BoNT A protease: 0; Bead autofluor: 16360*; Anthrax LF inh2: -2; BH1578 lux ind: -12; BJeLR viability: 3

Results for COc1ccccc1-n1nnnc1SCC(=O)Nc1ccccc1 ?
BoNT F protease: -19; BoNT A protease: 0; Bead autofluor: 3478; Anthrax LF inh2: -9; BH1578 lux ind: inactive; BJeLR viability: -19

How did Cc1nc(-[n+]2nc(-c3ccncc3)nn2-c2ccccc2)sc1C do in these assays?
BoNT F protease: -29; BoNT A protease: -1; Bead autofluor: 5754; Anthrax LF inh2: -22

Results for COC(=O)C[C@@H]1C[C@@H]2c3cc(NS(=O)(=O)c4ccc(F)cc4)ccc3O[C@@H]2[C@@H](CO)O1 ?
BoNT F protease: 2; BoNT A protease: 0; Bead autofluor: 2909; Anthrax LF inh2: -8; BH1578 lux ind: inactive

How did O=C(Nc1c(C(=O)Nc2cccc(F)c2)oc2ccccc12)c1ccc2c(c1)OCO2 do in these assays?
BoNT F protease: -8; BoNT A protease: 0; Bead autofluor: 8437; Anthrax LF inh2: -5; BH1578 lux ind: inactive; BJeLR viability: -17

What do the screens show for `CCNC(=O)C1CCCN(C(=O)c2ccc3c(c2)OCO3)CC1` (configuration not stated)?
BoNT F protease: -5; BoNT A protease: 0; Bead autofluor: 3567; Anthrax LF inh2: -6; BH1578 lux ind: -1

What do the screens show for `COc1cccc(C(O)c2nc(-c3ccc(OC)nc3)cs2)c1` (configuration not stated)?
BoNT F protease: -6; BoNT A protease: 0; Bead autofluor: 3573; Anthrax LF inh2: 13; BH1578 lux ind: 2

How did CC1(C(=O)NCc2ccccc2)CCC(=O)N1C1CC1 (configuration not stated) do in these assays?
BoNT F protease: 1; BoNT A protease: -1; Bead autofluor: 5504; Anthrax LF inh2: 8

Results for COc1ccc(N2CCN(S(=O)(=O)/C=C/c3ccccc3)CC2)cc1 ?
BoNT F protease: 4; BoNT A protease: 0; Bead autofluor: 9166; Anthrax LF inh2: 0; BH1578 lux ind: -11; BJeLR viability: -7

What do the screens show for `CC(C)=CCSc1nnc([C@@H](NC(=O)OC(C)(C)C)C(C)C)o1`?
BoNT F protease: 0; BoNT A protease: inconclusive; Bead autofluor: 22591*; Anthrax LF inh2: -2; BH1578 lux ind: inactive; BJeLR viability: 4

Results for Cn1nnnc1N=N/C(=N/Nc1ccccc1)c1ccccc1 ?
BoNT F protease: -22; BoNT A protease: -4; Bead autofluor: 2856; Anthrax LF inh2: -11; BH1578 lux ind: -1; BJeLR viability: 66*

How did N#Cc1nc(COc2ccc(Br)cc2)oc1NCCN1CCOCC1 do in these assays?
BoNT F protease: -2; BoNT A protease: -2; Bead autofluor: 23449*; Anthrax LF inh2: 0; BH1578 lux ind: inactive; BJeLR viability: -3

What do the screens show for `O=C(c1ccccc1)N1N=C(C(F)(F)F)CC1(O)c1ccc(F)cc1` (configuration not stated)?
BoNT F protease: -1; BoNT A protease: -1; Bead autofluor: 3913; Anthrax LF inh2: -2; BH1578 lux ind: inactive; BJeLR viability: 8

What do the screens show for `CCCC(=O)OC1CC(C)N(C(=O)c2ccccc2)c2ccc(C)cc21` (configuration not stated)?
BoNT F protease: 5; BoNT A protease: 0; Bead autofluor: 3289; Anthrax LF inh2: 4; BH1578 lux ind: -2; BJeLR viability: -2

What do the screens show for `O=C(NC1CCCCC1)N1CCN(c2ncccn2)CC1`?
BoNT F protease: 5; BoNT A protease: 1; Bead autofluor: 23207*; Anthrax LF inh2: -3; BH1578 lux ind: inactive; BJeLR viability: -4

How did O=C(Nc1cccnc1)c1ccc2c(c1)C(=O)N(Cc1cccnc1)C2=O do in these assays?
BoNT F protease: -2; BoNT A protease: 0; Bead autofluor: 23004*; Anthrax LF inh2: -1; BH1578 lux ind: inactive; BJeLR viability: -10

Results for CCn1ncc(C2=NOC(C(=O)Nc3cc(OC)c(Cl)cc3OC)C2)c1C (configuration not stated) ?
BoNT F protease: 1; BoNT A protease: 2; Bead autofluor: 18923*; Anthrax LF inh2: -1; BH1578 lux ind: inactive; BJeLR viability: -1

How did O=C1COc2ccccc2N1Cc1ccccc1Cl do in these assays?
BoNT F protease: 4; BoNT A protease: -1; Bead autofluor: 9192; Anthrax LF inh2: -2; BH1578 lux ind: 17*; BJeLR viability: 6

How did CC1CCCN(CC(=O)Nc2ccc(S(=O)(=O)N3CCCCCC3)cc2)C1 (configuration not stated) do in these assays?
BoNT F protease: 0; BoNT A protease: 1; Bead autofluor: 16175*; Anthrax LF inh2: -3; BH1578 lux ind: inactive; BJeLR viability: -2

Results for COc1cc(/C=N/N2CCN(c3ccccc3OC)CC2)ccc1OC(C)=O ?
BoNT F protease: inconclusive; BoNT A protease: 0; Bead autofluor: 3650; Anthrax LF inh2: 42*; BH1578 lux ind: 0; BJeLR viability: 0

Bioassay records deposited in PubChem BioAssay by several laboratories.
